# TGFb SMAD3 inh: qHTS for Inhibitors of TGF-b; Potency, µM (titrated, usually from 46.1 µM), inactives show at the highest dose activity, negative = inhibition, usual class: inhibitors; HepG2 CAGA-GFP TGF-b/SMAD3 reporter, GFP fluorescence, 18 h; TGF-beta stimulated, 500 pg/mL final; actives 1.2% (n = 410,000); also: potency is read from the fitted curve at half-maximal effect; % is scaled to controls: 0 for no effect and ±100 for the full control effect; nearly all actives have a fitted effect of over 65% in size
#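 Using HEPG2 CAGA-GFP reporter cells at 1000 cells/well, we pinned test compounds, stimulated with recombinant TGF-beta (500 pg/mL final) and measured total well GFP after 18 h.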
# HepG2 tox: qHTS for Inhibitors of TGF-b: Cytotox Counterscreen; actives 0.76% (n = 410,000); HepG2 CAGA-GFP viability, ATP luminescence, 18 h; Potency, µM (series often up to 46.1 µM), inactives show top-dose activity change, negative = cytotoxicity, most hits filed as cytotoxic; also: potency is read from the fitted curve at half-maximal effect
#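 CellTiter-Glo luminescence gave cytotoxicity after 18 hours at 37 degrees C. The cells were HepG2 CAGA-GFP in 1% FBS DMEM, stimulated with 500 pg/mL TGF-beta after compound addition. %Activity was normalised to no-cell wells (complete cell-killing) and DMSO (no toxicity), and curves were fitted and classified.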
# S-ASM inh: Inhibitors of Secretory Acid Sphingomyelinase (S-ASM): qHTS; Sphingomyelin phosphodiesterase (Homo sapiens), P17405; actives 0.006% (n = 340,000); placental ASM, HMU-PC fluorogenic substrate, 60 min; Potency, µM (doses to about 57.5 µM), for the others: at the top dose activity change, negative = inhibition, hits mostly inhibitors; also: potency is read from the fitted curve at half-maximal effect
# Target sequence (P17405 47-631 limits assumed): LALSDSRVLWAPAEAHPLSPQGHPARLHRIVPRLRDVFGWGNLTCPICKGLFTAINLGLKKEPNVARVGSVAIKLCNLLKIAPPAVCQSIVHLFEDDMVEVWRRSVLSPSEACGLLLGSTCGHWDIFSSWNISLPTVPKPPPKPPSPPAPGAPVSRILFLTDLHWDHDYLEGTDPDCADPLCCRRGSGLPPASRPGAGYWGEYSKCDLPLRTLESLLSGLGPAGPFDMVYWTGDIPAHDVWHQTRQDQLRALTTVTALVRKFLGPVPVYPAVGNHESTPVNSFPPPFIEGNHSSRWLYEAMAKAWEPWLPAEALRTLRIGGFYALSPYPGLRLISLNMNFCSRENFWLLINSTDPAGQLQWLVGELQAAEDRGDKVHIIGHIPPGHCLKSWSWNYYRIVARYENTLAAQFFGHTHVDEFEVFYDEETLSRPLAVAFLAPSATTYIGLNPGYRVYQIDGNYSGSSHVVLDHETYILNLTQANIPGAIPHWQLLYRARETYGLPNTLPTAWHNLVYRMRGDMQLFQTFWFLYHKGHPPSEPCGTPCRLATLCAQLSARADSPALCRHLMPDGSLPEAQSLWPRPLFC
#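 Fluorescence read-out (Ex 386 nm, Em 447 nm) after stopping the reaction at pH 10. Enzyme: ASM from human placenta; substrate HMU-PC0, 9 uM final; 60 min, 37 °C. Compound preincubation 10 min, ambient temperature.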
# IL1B secr inh: qHTS for Inhibitors of Inflammasome Signaling: IL-1-beta AlphaLISA Primary Screen; THP-1 LPS/ATP IL-1B secretion, AlphaLISA, 16 h; hits give low values; activity change, % at 57.5 µM; actives 4.7% (n = 360,000); in the data active = activity change below about -50%; inconclusive = mostly about -30% to -49%; also: % is scaled to controls: 0 for no effect and ±100 for the full control effect
#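 THP-1 cells pretreated 1 hr with compounds (up to 57.5 uM final), then stimulated with LPS (250 ng/mL final) plus ATP (1.25 mM final); secreted IL-1B measured by AlphaLISA after 16 hr, decreased signal indicating inhibition.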
# TDP1 cell noCPT: qHTS for Inhibitors of human tyrosyl-DNA phosphodiesterase 1 (TDP1): qHTS in cells in absence of CPT. DT40 Tdp1-/- hTDP1 cells, no CPT, ATP luminescence, 48 h. Potency, µM (top dose mostly 46.2 µM), for inactives: at the top dose activity change, negative = growth inhibition, usual class: inhibitors. actives 15% (n = 420,000). AID 686978, 2013; also: potency is read from the fitted curve at half-maximal effect; % is scaled to controls: 0 for no effect and ±100 for the full control effect; nearly all actives have a fitted effect of over 55% in size
#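 No-CPT arm: Tdp1-/-;hTDP1 DT40 cells (400/well) plus compounds, incubated ≥48 hr at 37 °C. Readout CellTiter-Glo luminescence.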
# TDP1 cell CPT: qHTS for Inhibitors of human tyrosyl-DNA phosphodiesterase 1 (TDP1): qHTS in cells in presence of CPT. chicken DT40 Tdp1-/-;hTDP1 cells + 20 nM CPT, ATP luminescence, 48 h. Potency, µM (top dose mostly 46.2 µM), without a hit: top-dose activity change, negative = growth inhibition, actives largely listed as inhibitors. actives 12% (n = 420,000). AID 686979, 2013; also: potency is read from the fitted curve at half-maximal effect; % is scaled to controls: 0 for no effect and ±100 for the full control effect; nearly all actives have a fitted effect of over 55% in size
#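 Chicken DT40 Tdp1-/- cells complemented with human TDP1, 400 cells/well, exposed to compounds plus 20 nM camptothecin for at least 48 h at 37 C; viability read as ATP content by CellTiter-Glo luminescence.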
# Starred values were filed as active, the others as inactive; ? = inconclusive; . = not tested or not shown; [ ] = dose if it differs, or a comment. A selection: hits, their analogues and other compounds. The true share with any hit is near 19%. Unless noted, calls follow the shape of the dose curve; as a rule, active = well fitted curve in the direction sought with a large enough effect; inconclusive = small, poorly fitted or top-dose-only effect, or another doubt; inactive = no such curve, though single readings can be large; an effect the other way counts as inactive or inconclusive.
SMILES,TGFb SMAD3 inh,HepG2 tox,S-ASM inh,IL1B secr inh,TDP1 cell noCPT,TDP1 cell CPT
O=C(OCc1cn([C@H]2CN(C(=O)C3CCCCC3)[C@@H](c3ccccc3)C[C@@H]2O)nn1)c1ccccc1,8%,-5%,.,33,21µM*,?
NC(=O)c1cccc(Nc2nc(C(N)Cc3ccc(C(F)(F)F)cc3)cs2)n1 (stereo not drawn),?,-103%,.,-28,10µM*,6.5µM*
Cc1cccc(-c2ccc([N+](=O)[O-])cc2CN2CCN(c3ncc(Cc4ccccc4)cn3)CC2)c1,.,.,.,0,5.8µM*,5.8µM*
COc1c(C)cccc1C(=O)Nc1ccc(Cl)c(-c2nc3cc(C)ccc3o2)c1,?,-16%,.,.,9.2µM*,15µM*
CO[C@H]1O[C@@H]2O[C@@]3(C)CC[C@H]4[C@H](C)CC[C@@H]([C@H]1C)[C@@]24OO3,.,.,.,.,1.5µM*,2.7µM*
CC(C)c1ccc(S(=O)(=O)N2CCN(C(=O)c3ccncc3)CC2)cc1,19%,4%,4%,22,?,-28%
Cc1cc(S(=O)(=O)Nc2cc3c(cc2N2CCOCC2)n(C)c(=O)n3C)ccc1F,-24%,-70%,.,.,9.2µM*,23µM*
Cc1ccccc1CN1C(=O)c2ccccc2Sc2ccc(C(=O)N3CCOCC3)cc21,?,-28%,.,.,18µM*,?
CCCN(CC(=O)Nc1ccccc1C)C(=O)CCCOc1ccc(Br)cc1,-23%,-28%,-12%,4,18µM*,?
Cc1ccc(S(=O)(=O)N2CCC(=O)N(C(COC(=O)Nc3ccccc3)Cc3ccccc3)CC2)cc1 (stereo not drawn),?,-26%,-2%,0,?,21µM*
CCCCC[C@H](O)/C=C/[C@H]1C=CC(=O)[C@@H]1CCCCCCC(=O)O,.,.,.,.,0%[4.12 µM],6%[4.12 µM]
CC1(Cc2ccc(F)cc2)C(=O)Nc2c(Cl)ccc(Cl)c21 (stereo not drawn),-17%,-4%,.,-59*,?,?
CN(c1ccccc1)S(=O)(=O)c1cccc(NC(=O)Cn2cnc3c2c(=O)n(C)c(=O)n3C)c1,-25%,-30%,-3%,8,16µM*,23µM*
COc1ccc(/C=N/n2c(-c3ccco3)nc3ccccc3c2=O)cc1,-13%,-17%,0%,-11,?,?
O=C(NCc1ccccc1)C(c1ccc(C(F)(F)F)cc1)n1c(=O)c(-c2ccccc2)nc2ccccc21 (stereo not drawn),.,.,.,37,-80%,-71%
COCCn1c(SCC(=O)c2c(-c3ccccc3)n(C)c3ccccc23)nnc1-c1ccncc1,0%,-2%,2%,?,?,?
O=C(OCc1ccc(Cl)c(Cl)c1)c1cccnc1Cl,-8%,1%,-3%,8,3%,20%
Cn1c(SCc2ccc([N+](=O)[O-])cc2)nnc1-c1ccncc1,-1%,-26%,1%,-16,-5%,-3%
CC1=NN(C(=O)c2csc(C)c2)C(O)(C(F)(F)F)C1 (stereo not drawn),-6%,-71%,-2%,13,0.13µM*,0.13µM*
COc1ccc(N(C(=O)c2ccco2)C(C(=O)NC2CCCC2)c2ccc(OC)c(OC)c2)cc1 (stereo not drawn),0%,2%,6%,5,1%,4%
CC(C(=O)c1ccccc1)[n+]1cccc(Br)c1 (stereo not drawn),8%,5%,-3%,22,?,?
Cc1ccc(S(=O)(=O)N2CCN(C(=O)c3sccc3-c3ccccc3)CC2)cc1,3%,-8%,2%,0,18µM*,?
Cc1ccc(S(=O)(=O)N2CCC(n3c(C)nc4cccnc43)CC2)c(C)c1,?,-41%,.,.,7.3µM*,6.5µM*
COc1ccccc1CNC(=O)C1CCCN(c2nn3cc(-c4ccc(F)cc4)nc3s2)C1 (stereo not drawn),0%,7%,.,.,?,?
CCN(CC)c1nc(-c2ccccc2Cl)c2cc(Br)ccc2n1,1%,-2%,.,.,?,-22%
SMILES,TGFb SMAD3 inh,HepG2 tox,S-ASM inh,IL1B secr inh,TDP1 cell noCPT,TDP1 cell CPT
CCOc1c(Br)cc(C(=O)Nc2cccc(S(=O)(=O)N3CCOCC3)c2)cc1OC,-11%,-11%,.,-20,23µM*,?
COCCNC(=O)C1CCN(C(=O)c2cc3sccc3n2Cc2ccc(F)cc2)CC1,-24%,-21%,1%,52,?,?
NS(=O)(=O)c1ccc(NC(=O)c2cc(=O)c3ccccc3o2)cc1,7%,9%,1%,-19,-14%,-20%
COc1ccc(C(=O)NCc2nnc(SCC(=O)NC3CCCC3)o2)cc1,9%,-15%,-2%,-5,5%,-8%
C[C@H](c1ccccc1)N1C[C@@H](COCc2ccccc2)Oc2cc(N3CC[C@@H](O)C3)ccc2S1(=O)=O,.,.,.,12,23µM*,21µM*
OCCNc1ncnc2c1sc1nc(N3CCOCC3)c3c(c12)CCC3,-7%,-13%,-8%,-53*,15µM*,?
COc1ccc(N(CC(=O)NCc2ccccc2Cl)S(=O)(=O)c2c(C)nn(C)c2C)cc1,?,-7%,.,.,?,-6%
O=C(NCc1ccc(F)cc1)c1cc(-c2ccccn2)nc2ccc(S(=O)(=O)N3CCOCC3)cc12,-4%,-3%,.,-4,?,-16%
COc1cccc(C(=O)NNC(=O)c2ccccc2)c1,-4%,-5%,8%,14,7%,-9%
CC(=O)Nc1cccc(-c2cc(NC(C)=O)c3ncc(-c4ccc(C(C)=O)cc4)n3c2)c1,-4%,3%,.,0,7.3µM*,5.2µM*
CCN(C[C@H]1N[C@@](Cc2ccccc2)(C(=O)OC)[C@H]2C(=O)N(Cc3ccccc3)C(=O)[C@@H]12)S(=O)(=O)c1ccc(C(C)(C)C)cc1,-10%,-28%,-1%,0,16µM*,?
Cc1cccc(-n2c(C)cc(C(=O)NC3CCCCC3)c2C)c1,-4%,-15%,3%,-90*,13µM*,?
Cc1cccn2c(Nc3ccccc3)c(-c3cccs3)nc12,?,-43%,.,.,?,?

# Compound activity from PubChem BioAssay.
